# Hits are enriched below; roughly 2.4% of the tested compounds scored in any of these assays.
# Tb PGK inh: T. brucei PGK inhibition; P07378; PGK/GAPDH coupled, Kinase-Glo luminescence, 60 min; Potency, µM (top dose mostly 57.5 µM), for inactives: top-dose activity change, negative = inhibition, hits mostly inhibitors; actives 0.043% (n = 380,000); AID 602233; also: % is scaled to controls: 0 for no effect and ±100 for the full control effect; nearly all actives have a fitted effect of over 60% in size
#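 Recombinant glycosomal PGK reaction used 1,3-bisphosphoglycerate generated in-well by GAPDH (100nM final) in 100mM TEA pH 7.6, 5mM MgCl2, 0.01% Tween-20. After 60 minutes at room temperature, ATP was read by Kinase-Glo Plus luminescence end-point.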
# FEN1 inhibitor: blocks human flap endonuclease 1. P39748. Recombinant FEN1 flap cleavage, fluorescence, 15 min. Potency, µM (highest dose often 114 µM), without a hit: at the top dose activity change, negative = inhibition, most hits filed as inhibitors. actives 0.35% (n = 390,000); also: % is scaled to controls: 0 for no effect and ±100 for the full control effect; nearly all actives have a fitted effect of over 65% in size
#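 Concentration–response screening of FEN1 (10 nM): 15 min compound preincubation at room temperature, reaction started with 50 nM substrate and read at 0 and 15 min. Corrected, normalized data were fitted by a four-parameter Hill equation.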
# Pol beta inh: inhibitors of human DNA polymerase beta | Pol beta primer extension/strand displacement, fluorescence kinetic | Potency, µM (doses to about 114 µM), without a hit: at the highest dose activity change, negative = inhibition, usual class: inhibitors | actives 1.3% (n = 340,000); also: % is scaled to controls: 0 for no effect and ±100 for the full control effect
#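 Preincubation: enzyme (10 nM) with compound, 15 min, RT. Reaction: substrate added to 50 nM final. Reads: 0 and 10 min. Analysis: normalized, Hill fit.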
# POLK inh: inhibitors of human DNA polymerase kappa; Q9UBT6; purified Pol kappa, fluorescent DNA synthesis assay, 10 min; actives 0.53% (n = 400,000); Potency, µM (titrated, usually from 107 µM), for inactives: at the top dose activity, negative = inhibition, most hits filed as inhibitors; AID 588579; also: % is scaled to controls: 0 for no effect and ±100 for the full control effect
#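 Kinetic fluorescence readout at 0 and 10 min followed reaction start with substrate at 50 nM final. Beforehand, enzyme (10 nM Pol kappa) stood 15 min with compound at room temperature; buffer-only wells were negative controls.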
# Pol iota inh: blocks human DNA polymerase iota activity; Q9UNA4; Potency, µM (top dose mostly 115 µM), inactives show at the top dose activity, negative = inhibition, usual class: inhibitors; Pol iota fluorescent replication assay, 10 min; actives 1% (n = 390,000)
# Target sequence (Q9UNA4 whole entry, looked up): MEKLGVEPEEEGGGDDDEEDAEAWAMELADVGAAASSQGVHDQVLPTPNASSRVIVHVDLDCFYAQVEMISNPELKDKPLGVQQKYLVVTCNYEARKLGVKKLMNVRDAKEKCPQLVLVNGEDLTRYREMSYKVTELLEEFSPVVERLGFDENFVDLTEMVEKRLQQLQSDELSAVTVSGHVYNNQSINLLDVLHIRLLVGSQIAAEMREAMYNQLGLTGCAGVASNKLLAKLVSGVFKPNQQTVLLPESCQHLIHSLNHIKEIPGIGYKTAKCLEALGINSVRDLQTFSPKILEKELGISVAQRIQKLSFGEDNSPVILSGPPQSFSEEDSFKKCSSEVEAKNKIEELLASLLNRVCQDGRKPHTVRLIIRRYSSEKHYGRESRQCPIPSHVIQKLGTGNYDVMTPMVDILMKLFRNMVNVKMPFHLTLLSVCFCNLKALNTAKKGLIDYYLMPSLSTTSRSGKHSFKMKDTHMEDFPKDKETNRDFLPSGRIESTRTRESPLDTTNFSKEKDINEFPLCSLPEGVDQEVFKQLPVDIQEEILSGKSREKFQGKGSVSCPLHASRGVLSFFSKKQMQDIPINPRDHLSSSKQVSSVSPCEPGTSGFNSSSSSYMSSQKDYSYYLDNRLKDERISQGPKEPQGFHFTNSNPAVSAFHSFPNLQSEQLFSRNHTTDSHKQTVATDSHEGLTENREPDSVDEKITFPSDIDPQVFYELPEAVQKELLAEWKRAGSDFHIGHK
#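 Pol iota at 10 nM preincubated 15 min with compounds at room temperature; reaction started with fluorescent substrate, 50 nM final. Fluorescence read kinetically at 0 and 10 min; buffer-only wells as negative control.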
# Pol eta inh: DNA polymerase eta (human) inhibition; Q9Y253; recombinant Pol eta, fluorescent DNA replication assay; Potency, µM (top dose mostly 114 µM), for inactives: at the top dose activity change, negative = inhibition, actives largely listed as inhibitors; actives 1.2% (n = 390,000); also: % is scaled to controls: 0 for no effect and ±100 for the full control effect
#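 Pol eta (10 nM) was preincubated with compounds for 15 min at room temperature, after which fluorescent replication substrate (50 nM final) was added to start the reaction. Fluorescence was read kinetically at 0 and 10 min.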
# * hit, by the source's call; i = inactive; ? = inconclusive; / = not tested or not shown; [ ] = dose if it differs, or a comment. Calls follow the shape of the dose curve; as a rule, active = well fitted curve in the direction sought with a large enough effect; inconclusive = small, poorly fitted or top-dose-only effect, or another doubt; inactive = no such curve, though single readings can be large; an effect the other way counts as inactive or inconclusive. Potency is read from the fitted curve at half-maximal effect.
SMILES,Tb PGK inh,FEN1 inhibitor,Pol beta inh,POLK inh,Pol iota inh,Pol eta inh
COC(=O)CCC(=O)OC1(C)C(=O)C=C2C=C(c3ccsc3)OC=C2C1=O (stereo unspecified),-13.3%,31.6µM*,/,20µM*,14.1µM*,5.01µM*
O=C(O)CCc1ccc(-c2ccccc2)n1Cc1ccco1,-5.6%,0.1%,-2.3%,?,?,15.8µM*
COc1cccc(-c2ccc3ncnc(N(C)C)c3c2)c1,/,/,/,2.0%[60.1 µM],/,/
CCC1=NN2C(=N)/C(=C\c3cccn3-c3c(C)cccc3C)C(=O)N=C2S1,i,10.3%,2.3%,-5.9%[60.1 µM],-4.5%,-10.1%
CC(C)CNC(=O)COC(=O)c1c2c(nc3ccccc13)CCC2,0.1%,-9.9%,39.8µM*,-32.6%,?,?
CN1C(=O)/C(=C/c2coc3ccc(O)cc3c2=O)SC1=S,-5.1%,-19.7%,-3.4%,-7.1%,-17.3%,6.3%
CCN=C1S/C(=C\c2ccc(O)c(OCC)c2)C(=O)N1CC,i,2.6%,18.6%,-10.4%,0.0%,-27.7%
O=c1cc(-c2ccccc2)nc2cc(-c3ccc(Br)cc3)[nH]n12,-2.8%,-17.8%,-13.2%,-11.6%,-20.3%,-4.2%
Cc1ccc(CSc2nc3cccnc3n2Cc2nc(-c3ccccc3F)oc2C)cc1,1.0%,-20.6%,-1.2%,-6.6%,4.5%,-9.9%
O=c1c2c(nc3cc(-c4ccc(F)cc4)[nH]n13)CCCC2,-1.9%,-11.3%,17.8µM*,-21.2%,?,?
COc1ccccc1-c1noc(-c2ccc(N3CCOCC3)c([N+](=O)[O-])c2)n1,i,-9.2%,-29.4%,-9.5%,?,-10.9%
COc1cc(OC)c(/C=C/c2ccncn2)c(OC)c1,/,-3.6%,/,-8.6%,?,/
O=C(CCCCCNC(=O)c1ccccc1Br)N=Nc1c(O)[nH]c2ccccc12,-3.2%,-14.4%,1.7%,-16.6%,79.4µM*,-6.6%
O=C(/C=C/c1ccco1)NC(=S)Nc1cc(-c2nc3ccccc3s2)ccc1Cl,-10.0%,-0.4%,-2.7%,-22.7%,?,22.4µM*
Cc1ccc(-n2nc3ccc(NC(=S)NC(=O)/C=C/c4ccco4)cc3n2)cc1,i,-4.2%,-13.0%,-7.7%,14.0%,?
COc1ccc2c(c1)Cc1sc(NC(=O)c3cccc(C)c3)nc1-2,/,?,22.2%,-27.8%,8.91µM*,/
Cc1cccc(-n2ccc(=O)c(C(=O)Nc3ccc(S(=O)(=O)Nc4nccs4)cc3)n2)c1,-14.9%,-17.3%,89.1µM*,-15.8%,-18.9%,?
Fc1ccc(/C=C/c2ccc3ccccc3n2)cc1,/,-6.6%,/,?,-4.1%,/
O=C(N/N=C/c1ccc(OC(=O)c2cccs2)cc1)c1ccc(F)cc1,i,-17.4%,17.8µM*,-17.3%,9.1%,?
Cc1cc(C)c(Cn2c(=O)n(CCCC(=O)NCc3ccc4c(c3)OCO4)c(=O)c3sccc32)c(C)c1,i,-1.5%,11.7%,-3.7%,8.5%,-16.8%
COC(C(=O)C(O)C(C)O)C1Cc2cc3cc(OC4CC(OC5CC(O)C(O)C(C)O5)C(O)C(C)O4)c(C)c(O)c3c(O)c2C(=O)C1OC1CC(OC2CC(OC3CC(O)C(OC)C(C)O3)C(O)C(C)O2)C(O)C(C)O1 (stereo unspecified),-10.3%,?,/,79.4µM*,22.4µM*,11.2µM*
COc1ccc(N2C=C3C(=O)C(C)(OC(=O)CCc4ccccc4)C(=O)C=C3C=C2c2ccc(C#N)cc2)cc1 (stereo unspecified),-8.6%,4.0%,-2.0%,10.0%,-2.7%,-15.2%
NS(=O)(=O)c1cccc(NC(=O)CSc2nc3nc(-c4cccs4)cc(C(F)(F)F)c3c(=O)[nH]2)c1,-8.6%,?,3.5%,-14.7%,-16.3%,39.8µM*
O=c1[nH][nH]c(C(F)(F)F)c1C=Nc1cccc(Cl)c1,-2.2%,7.1%,15.1%,3.3%,39.6%,-7.6%
Cc1ccc(SCC(c2ccccc2)N2CCN(C)CCC2=O)cc1 (stereo unspecified),/,-10.6%,/,-1.2%,-8.8%,/
SMILES,Tb PGK inh,FEN1 inhibitor,Pol beta inh,POLK inh,Pol iota inh,Pol eta inh
COc1c2c(c(C)c3c1C(=O)OC3)O[C@@]1(C)CC[C@@]3(O)C(C)(C)OC(=O)CC[C@]3(C)[C@H]1C2,-5.8%,-7.9%,?,-37.1%,?,44.7µM*
O=C(COc1ccc(Cl)cc1)Nc1cccc(S(=O)(=O)NC2=NCCCCC2)c1,1.1%,-0.5%,/,-4.6%,16.5%,-19.3%
O=c1c(-c2ccc(O)cc2O)coc2cc(O)cc(O)c12,-4.3%,2.7%,31.6µM*,?,?,?
CCOc1ccccc1NC(=O)c1nn(-c2ccc(C)cc2)c(=O)n(C)c1=O,13.3%,17.1%,6.4%,-9.8%[60.1 µM],-12.2%,-6.3%
Cc1cc(SCC(=O)c2cccc([N+](=O)[O-])c2)nc(=O)[nH]1,-8.7%,?,-25.0%,79.4µM*,?,20µM*
CCc1ccccc1N(CC(=O)NCc1ccco1)C(=O)c1snc(C(N)=O)c1N,-18.5%,5.9%,50.1µM*,-35.1%,?,20µM*
O=C(Nc1ccc2nc(-c3ccco3)c(-c3ccco3)nc2c1)N1CCCC1,/,11.2µM*,/,31.6µM*,3.16µM*,/
COc1cc(N(C(C)=O)c2ccc(O)cc2)c2ncccc2c1,-1.1%,/,/,/,/,0.6%
N#C/C(=C\c1ccc(N2CCOCC2)o1)c1nc2ccccc2[nH]1,-11.4%,?,?,?,-12.7%,?
Cc1noc(C)c1C(=O)N1CCC2(CCN(Cc3ccccc3)CC2)CC1,/,/,/,1.8%[60.1 µM],/,/
C=CCOc1ccc(/C=C2\SC(=S)N(NS(=O)(=O)c3ccccc3)C2=O)cc1,-15.6%,5.4%,?,-17.9%,?,25.1µM*
Cc1ccc(C)c(S(=O)(=O)n2nc(C)c(S(=O)(=O)N3CCCCCC3)c2C)c1,-2.5%,-6.4%,8.9%,-4.6%[60.1 µM],25.0%,-16.5%
O=C(NCc1ccco1)c1cc2ccccc2c(=O)o1,-11.8%,2.9%,44.7µM*,?,?,?
COCCCNc1oc(-c2cccs2)nc1S(=O)(=O)c1ccc(C)cc1,i,-1.7%,39.8µM*,-2.9%,79.0%,-19.1%
CC(NC(=O)CN1c2cccc3cccc(c23)S1(=O)=O)c1ccc(S(N)(=O)=O)cc1 (stereo unspecified),-0.7%,-14.4%,/,?,28.2µM*,20µM*
CC1CCCN(Cc2c(O)ccc3c2O/C(=C\c2ccco2)C3=O)C1 (stereo unspecified),-1.9%,?,12.6µM*,35.5µM*,1.58µM*,44.7µM*
O=C(Nc1cccc(C(=O)O)c1)/C(=C\c1ccco1)NC(=O)c1ccccc1,-1.9%,0.3%,16.0%,-29.7%,?,?
COc1ccc(N2CCN(C(=O)NC3CCCCC3)CC2)cc1,-3.3%,-1.2%,-2.0%,-3.1%,89.1µM*,?
